The record followed here is PubChem BioAssay (NCATS).

Assay [1] is described as follows: qHTS for Inhibitors of the Functional Ribonucleoprotein Complex (vRNP) of Lassa (LASV) Arenavirus: LASV Primary Screen - GLuc reporter signal (AID 1347082; calls by dose curve; tested in HEK293 reporter line; also: % is scaled to controls: 0 for no effect and ±100 for the full control effect; nearly all actives have a fitted effect of over 60% in size). For orientation: Quantitative high-throughput screening tests each substance at several concentrations.
The nature of assay [2]: P-glycoprotein substrates identified in KB-8-5-11 adenocarcinoma cell line, qHTS therapeutic library screen (AID 1346987). Also: % is scaled to controls: 0 for no effect and ±100 for the full control effect; nearly all actives have a fitted effect of over 65% in size. The essentials: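 In this qHTS, P-gp-rich KB-8-5-11 cells received library compounds across a concentration range. Viability was quantified by luminescence after 72 h at 37 degree C.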
The subject of assay [3] is Zika virus NS2B-NS3 protease. Nature of the assay: Primary screen GU AMC qHTS for Zika virus inhibitors (AID 1347154).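 Also: 0% = no-inhibitor control and -100% = no-enzyme control; nearly all actives have a fitted effect of over 70% in size.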 The method, boiled down:
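Fluorogenic AMC-substrate cleavage by noncovalent NS2B-NS3 protease complex (25 nM, pH 8.0 Tris buffer with Tween 20) followed for 15 minutes at room temperature (~20% conversion). Percent inhibition from ex340/em450 signal change, fitted by 4-parameter Hill equation.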

Assay [4] addresses Catechol O-methyltransferase (Homo sapiens) (UniProt P21964). Nature of the assay: Confirmatory Screen for Target Class Profiling of Small Molecule Inhibitors of Methyltransferases (AID 1745852; calls by dose curve). The conditions noted are these: MTase-Glo luminescence, SAH detection, recombinant enzyme; measured here: COMT max response; stronger effect = lower value.
In assay [5] the target is Guanidinoacetate N-methyltransferase (Homo sapiens) (UniProt Q14353). The assay is described as above. Conditions: activity change, negative = inhibition: at 57.3 µM (top of the series) unless noted.
The target of assay [6] is Nicotinamide N-methyltransferase (Homo sapiens) (UniProt P40261). The description is as above. The conditions noted are these: MTase-Glo luminescence, SAH detection, recombinant enzyme; measured here: NNMT max response; stronger effect = lower value.
Assay [7] concerns the target Phenylethanolamine N-methyltransferase (Homo sapiens) (UniProt P11086). The assay is described as above. Conditions: MTase-Glo luminescence, SAH detection, recombinant enzyme; measured here: PNMT max response; stronger effect = lower value.
The target of assay [8] is Glutathione peroxidase 1 (Homo sapiens) (UniProt P07203). Nature of the assay: Primary qHTS Assay for Inhibitors of Recombinant Selenoprotein Glutathione Peroxidase 1 (GPX1) (AID 1845191). Also: nearly all actives have a fitted effect of over 65% in size. The essentials:
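NADPH consumption tracked by fluorescence at 340/450 nm between t=0 and t=15 min, room temperature. Final mix: 10 nM GPX1, 100 nM glutathione reductase, 1 mM GSH, 0.5 mM NADPH, 0.5 mM cumene hydroperoxide, 0.01% BSA; 30 min compound–enzyme preincubation.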

The target of assay [9] is Calcium and integrin-binding protein 1 (Homo sapiens) (UniProt Q99828). Nature of the assay: Primary qHTS for Identification of Calcium Integrin Binding Protein 1 (CIB1) Competitor (AID 1508620).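 Also: GST tagged CIB1 binding a fluorescein labelled alphaIIb integrin peptide tracer; top concentration of the series differs between compounds; % is scaled to controls: 0 for no effect and ±100 for the full control effect.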 The essentials: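 CIB1-GST (1 uM final) and compound incubated 15 min at room temperature before adding FITC-alphaIIb peptide tracer (100 nM final). Competition for binding read by fluorescence polarization (ex 480, em 540) after another 15 min at room temperature.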

Assay [10] can be described thus: Primary qHTS for inhibitors of nuclear receptor binding SET domain protein 2 (NSD2) in an isogenic RCH-ACV NSD2 p.E1099K mutant (9B) (AID 1645876). Also: potency is read from the fitted curve at half-maximal effect; nearly all actives have a fitted effect of over 70% in size.
Assay [11] is described as follows: Primary qHTS for inhibitors of nuclear receptor binding SET domain protein 2 (NSD2) in an RCH-ACV wild type WT cells (2C) (AID 1645877). Also: potency is read from the fitted curve at half-maximal effect; nearly all actives have a fitted effect of over 70% in size.
In assay [12] the target is Phospholipid hydroperoxide glutathione peroxidase GPX4 (Homo sapiens) (UniProt P36969). Nature of the assay: Primary qHTS Assay for Inhibitors of Recombinant Selenoprotein Glutathione Peroxidase 4 (GPX4) (AID 1845192). Also: % is scaled to controls: 0 for no effect and ±100 for the full control effect; nearly all actives have a fitted effect of over 65% in size. The essentials: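 NADPH consumption followed by fluorescence at 340/450 nm, t=0 and after 15 min at room temperature. Reaction started with cumene hydroperoxide (0.5 mM final) after 30 min compound–GPX4 preincubation; final 200 nM GPX4, 100 nM GR, 1 mM GSH, 0.5 mM NADPH.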

Assay [13] concerns the target Luciferin 4-monooxygenase (Photinus pyralis) (UniProt P08659). Nature of the assay: Primary firefly luciferase (FLuc) qHTS assay for identification of artifact compounds. (AID 1845220). Also: nearly all actives have a fitted effect of over 60% in size. Conditions: outcome: dose series up to 54.1 µM unless noted. The method, boiled down:
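FLuc 10 nM; luciferin 10 uM; ATP 10 uM; Tris-acetate pH 7.6, Mg-acetate 10 mM; 15 min RT preincubation; 5 min reaction; luminescence.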

Assay [14] in a line: Primary fluorescence-based thiol-reactive (MSTI) qHTS assay for identification of artifact compounds. (AID 1845221).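 Also: thiol-reactive compounds lower the probe fluorescence signal; nearly all actives have a fitted effect of over 65% in size.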 The essentials:
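Probe: MSTI 4 uM, PBS pH 7.4, 2% DMSO. Incubation 1 h, RT, light-protected. Readout fluorescence 525/598 nm.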

For assay [15], the system named is Nanoluciferase (engineered Oplophorus gracilirostris luciferase). Nature of the assay: Primary Nanoluciferase (NLuc) qHTS assay for identification of artifact compounds. (AID 1845222).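 Also: NLuc secreted into diluted conditioned medium of S16 cells; 0% = DMSO and -100% = no enzyme.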 The essentials:
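NLuc from S16 cell medium (1:55) plus test compounds, 15 min, room temperature. Luminescence after Nano-Glo (1:100) addition, 5 min.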

A short description of assay [16]: Primary redox qHTS assay for identification of artifact compounds. (AID 1845223).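 Also: 0% = DMSO and 100% = reference compound.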 The essentials:
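Redox-cycling detection via DTT (250 uM final) oxidation coupled to Amplex Red (25 uM)/HRP (250 mU/mL) in HBSS. 15 min preincubation plus 30 min after DTT, room temperature. Ex/Em 525/598 nm; 4-parameter Hill fit against DMSO and 10 uM DA3003.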

The test system of assay [17] is JEG-3. Nature of the assay: Primary qHTS to identify gynecologic anti-cancer compounds using libraries of approved drugs and bioactive compounds (AID 1345084). Also: % is scaled to controls: 0 for no effect and ±100 for the full control effect; nearly all actives have a fitted effect of over 55% in size. The conditions noted are these: Gynecologic cancer cell panel viability, ATPlite luminescence, 48 h; series mostly up to 57.5 µM. The method, boiled down: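 Cell viability after 48 h drug treatment, ATPlite luminescence readout; five doses.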

The target in assay [18] is Luciferin 4-monooxygenase (Photinus pyralis) (UniProt P08659). Nature of the assay: Biochemical firefly luciferase enzyme assay for NPC (AID 624030).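 Also: purified P. pyralis luciferase at 10 nM with luciferin and ATP substrate; 0% = DMSO and -100% = full luciferase inhibition by PTC124 control; nearly all actives have a fitted effect of over 70% in size.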 The method, boiled down: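 Direct inhibition of firefly luciferase enzyme (10 nM final, 50 mM Tris Acetate) assessed by luminescence within 5 minutes. Percent activity scaled between DMSO and PTC124 positive control, with concentration-effect curves classified by fit quality and response.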

The nature of assay [19]: qHTS Assay for Identifying Gametocytocidal Compounds (AID 743244).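 Also: % is scaled to controls: 0 for no effect and ±100 for the full control effect; actives lower the fluorescent signal which means gametocytes are killed.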 Conditions: P. falciparum 3D7 stage III-V gametocytes, alamarBlue, 72 h; max response: stronger effect = lower value. The method, boiled down:
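In this qHTS viability screen, late-stage 3D7 gametocytes are incubated with compound for 72 h, then with alamarBlue for 24 h; reduced resorufin fluorescence marks killing.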

A short description of assay [20]: Primary qHTS for Huh7 cytotoxicity: counterscreen for inhibitors of MERS-S pseudotyped particle cell entry (AID 1479147; calls by dose curve; also: % is scaled to controls: 0 for no effect and ±100 for the full control effect). Conditions: outcome: dose series up to 57.1 µM unless noted.
Assay [21] in a line: Primary qHTS for inhibitors of MERS-S pseudo-typed particle cell entry (AID 1479149; calls by dose curve; also: % is scaled to controls: 0 for no effect and ±100 for the full control effect; nearly all actives have a fitted effect of over 60% in size).
Assay [22] can be described thus: Primary qHTS for Vero E6 cytotoxicity: counterscreen for inhibitors of SARS-S pseudo-typed particle cell entry (AID 1479150; calls by dose curve). The conditions noted are these: outcome: dose series up to 57.1 µM unless noted.
The nature of assay [23]: Cytotoxicity counterscreen for inhibitors of SARS-CoV-2 cell entry (AID 1645845; calls by dose curve; also: % is scaled to controls: 0 for no effect and ±100 for the full control effect; nearly all actives have a fitted effect of over 50% in size). The essentials: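 ATP-content luminescence (ATPLite 1step, 15 min RT) read after 48 h compound exposure of Expi293F cells stably expressing human ACE2; normalized to cells-only wells and media-only wells.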
A short description of assay [24]: Primary qHTS to identify inhibitors of SARS-CoV-2 cell entry (AID 1645846; calls by dose curve; also: nearly all actives have a fitted effect of over 45% in size). Conditions: activity change, negative = inhibition: at 57.1 µM (top of the series) unless noted. The method, boiled down:
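Data are normalized to wells receiving SARS-CoV-2-S pseudoparticles and those given bald particles. Entry signal was luciferase luminescence in stable hACE2 Expi293F cells, 48 hr post-infection, after 1 hr compound pretreatment.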

Assay [25] can be described thus: Drug repurposing screens with cells derived from glioblastoma tumor samples (AID 1345199). Also: % is scaled to controls: 0 for no effect and ±100 for the full control effect; nearly all actives have a fitted effect of over 40% in size. The conditions noted are these: GBM patient neurospheres viability, ATP luminescence, 48 h; Potency: tumour line A; series mostly up to 45.9 µM. The method, boiled down: (§1)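 Primary testing used CD133+ neurospheres from four GBM patients, seven concentrations, 48 h exposure and ATP-based viability; confirmation added three slower-growing patient lines.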

The test system of assay [26] is astro. The assay is described as above. The conditions noted are these: viability, ATP luminescence, 48 h; series mostly up to 45.9 µM. The essentials:
as §1

Inconclusive results are not listed. Active and inactive are the calls of the source. Unless noted, calls follow the shape of the dose curve; as a rule, active = well fitted curve in the direction sought with a large enough effect; inconclusive = small, poorly fitted or top-dose-only effect, or another doubt; inactive = no such curve, though single readings can be large; an effect the other way counts as inactive or inconclusive.

Sequence of Glutathione peroxidase 1 (Homo sapiens) (P07203 whole entry, looked up): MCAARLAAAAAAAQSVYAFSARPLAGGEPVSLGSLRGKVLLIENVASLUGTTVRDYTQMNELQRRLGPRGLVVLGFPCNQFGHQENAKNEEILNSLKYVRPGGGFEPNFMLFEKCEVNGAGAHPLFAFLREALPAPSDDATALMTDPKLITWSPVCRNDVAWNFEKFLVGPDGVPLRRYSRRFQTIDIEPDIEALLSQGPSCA
Sequence of Phospholipid hydroperoxide glutathione peroxidase GPX4 (Homo sapiens) (P36969 whole entry, looked up): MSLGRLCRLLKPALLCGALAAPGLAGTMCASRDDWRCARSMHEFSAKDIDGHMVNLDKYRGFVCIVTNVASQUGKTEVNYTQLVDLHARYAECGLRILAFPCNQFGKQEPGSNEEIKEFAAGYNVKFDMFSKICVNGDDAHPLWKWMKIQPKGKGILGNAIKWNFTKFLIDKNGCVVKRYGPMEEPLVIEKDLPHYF
Sequence of Nicotinamide N-methyltransferase (Homo sapiens) (P40261 whole entry, looked up): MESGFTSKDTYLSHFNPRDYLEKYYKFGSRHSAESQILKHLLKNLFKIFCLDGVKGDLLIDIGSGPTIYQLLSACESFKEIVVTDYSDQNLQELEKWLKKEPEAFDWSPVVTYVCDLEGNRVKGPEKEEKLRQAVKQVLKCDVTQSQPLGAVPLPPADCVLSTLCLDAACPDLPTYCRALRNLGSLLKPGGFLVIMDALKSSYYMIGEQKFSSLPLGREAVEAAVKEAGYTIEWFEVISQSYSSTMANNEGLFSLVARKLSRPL
Sequence of Luciferin 4-monooxygenase (Photinus pyralis) (P08659 whole entry, looked up): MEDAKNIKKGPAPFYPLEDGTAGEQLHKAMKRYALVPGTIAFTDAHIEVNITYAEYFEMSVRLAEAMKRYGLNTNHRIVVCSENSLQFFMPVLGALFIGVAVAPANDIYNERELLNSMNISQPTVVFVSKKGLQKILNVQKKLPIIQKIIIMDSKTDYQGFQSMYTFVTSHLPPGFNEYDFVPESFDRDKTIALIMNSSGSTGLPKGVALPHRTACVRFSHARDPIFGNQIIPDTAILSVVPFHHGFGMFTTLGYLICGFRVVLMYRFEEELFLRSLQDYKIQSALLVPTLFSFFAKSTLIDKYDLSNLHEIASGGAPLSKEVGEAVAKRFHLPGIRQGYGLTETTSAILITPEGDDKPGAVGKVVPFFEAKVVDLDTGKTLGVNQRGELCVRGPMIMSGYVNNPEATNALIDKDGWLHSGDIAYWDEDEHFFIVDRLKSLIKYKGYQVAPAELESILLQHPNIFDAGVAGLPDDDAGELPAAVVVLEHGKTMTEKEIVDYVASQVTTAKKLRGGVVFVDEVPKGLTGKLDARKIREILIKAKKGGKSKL
Sequence of Calcium and integrin-binding protein 1 (Homo sapiens) (Q99828 whole entry, looked up): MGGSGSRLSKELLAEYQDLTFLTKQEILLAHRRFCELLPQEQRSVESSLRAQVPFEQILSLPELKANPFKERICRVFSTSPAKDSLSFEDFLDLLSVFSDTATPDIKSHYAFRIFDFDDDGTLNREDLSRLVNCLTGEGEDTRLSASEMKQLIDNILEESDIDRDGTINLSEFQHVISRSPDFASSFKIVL
Sequence of Catechol O-methyltransferase (Homo sapiens) (P21964 whole entry, looked up): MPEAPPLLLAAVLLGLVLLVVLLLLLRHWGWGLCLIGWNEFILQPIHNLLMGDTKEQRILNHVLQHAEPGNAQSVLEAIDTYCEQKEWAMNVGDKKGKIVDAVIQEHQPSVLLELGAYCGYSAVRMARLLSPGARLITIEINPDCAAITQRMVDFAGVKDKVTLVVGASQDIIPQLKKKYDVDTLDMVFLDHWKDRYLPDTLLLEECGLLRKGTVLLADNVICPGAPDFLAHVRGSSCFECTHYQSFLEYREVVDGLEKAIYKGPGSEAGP
Sequence of Phenylethanolamine N-methyltransferase (Homo sapiens) (P11086 whole entry, looked up): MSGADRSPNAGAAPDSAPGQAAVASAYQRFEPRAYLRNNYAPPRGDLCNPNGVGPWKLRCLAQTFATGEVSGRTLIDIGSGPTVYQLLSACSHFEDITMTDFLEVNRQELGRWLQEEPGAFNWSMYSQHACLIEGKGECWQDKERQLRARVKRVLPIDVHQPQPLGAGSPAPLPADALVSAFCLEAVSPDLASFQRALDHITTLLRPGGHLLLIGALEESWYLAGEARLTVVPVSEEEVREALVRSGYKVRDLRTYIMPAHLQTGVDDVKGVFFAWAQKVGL

For the compound `CC[C@H]1OC(=O)[C@H](C)[C@@H](O[C@H]2C[C@@](C)(OC)[C@@H](O)[C@H](C)O2)[C@H](C)[C@@H](O[C@@H]2O[C@H](C)C[C@H](N(C)C)[C@@H]2O)[C@](C)(OC)C[C@@H](C)C(=O)[C@H](C)[C@@H](O)[C@]1(C)O`, the Potency result in [1] was “inactive”.
Consider `O=C1NC(=O)c2c1c1c3ccccc3[nH]c1c1[nH]c3ccccc3c21`, for which the Potency result in assay [2], in assay [1], in assay [3], in [5] and in assay [8] was “inactive” in each case. Besides, the values for the activity in assay [4], in [6] and in assay [7] were -2.49%, -2.73% and -3.39%, respectively.
As for `CC[C@@H](C)[C@H]1C(=O)O[C@H](C(C)C)C(=O)N(C)[C@@H]([C@@H](C)CC)C(=O)O[C@H](C(C)C)C(=O)N(C)[C@@H]([C@H](C)CC)C(=O)O[C@H](C(C)C)C(=O)N1C`, the Potency entry in [9], in assay [8], in assay [12], in assay [14], in assay [15] and in [16] was “inactive” in each case. Also, the Potency entry in [17] is “inactive”. Besides, the Potency in [10] was 4.3 µM (active); in [11], 1.71 µM (active). In addition, the outcome in assay [13] is “inactive [at 25.7 µM]”.
`CNC(C)CC1CCCCC1` (stereo unspecified): the Potency result in assay [18], in [2], in assay [21], in assay [23], in assay [8] and in assay [12] was “inactive” each time. The Potency result in assay [25] and in [26] was “inactive” in each case. The max response in assay [19] was -3.52% (inactive). Besides, the outcome in assay [20] was “inactive”. The outcome in assay [22] is “inactive [at 85.7 µM]”. Moreover, the activity change, negative = inhibition in assay [24] is -28.6% [at 85.7 µM].
